Screens as filed in PubChem.
RORg inh – qHTS for inhibitors of ROR gamma transcriptional activity | Nuclear receptor ROR-gamma (Mus musculus), P51450 | Drosophila S2 Gal4-RORgamma UAS-luciferase reporter, 20 h | Potency, µM (highest dose often 53.6 µM), without a hit: at the highest dose activity change, negative = inhibition, actives largely listed as inhibitors | 310,000 compounds, 5.4% hits; also: potency is read from the fitted curve at half-maximal effect; nearly all actives have a fitted effect of over 60% in size
Target sequence (P51450 whole entry, looked up, the tested form may be a part): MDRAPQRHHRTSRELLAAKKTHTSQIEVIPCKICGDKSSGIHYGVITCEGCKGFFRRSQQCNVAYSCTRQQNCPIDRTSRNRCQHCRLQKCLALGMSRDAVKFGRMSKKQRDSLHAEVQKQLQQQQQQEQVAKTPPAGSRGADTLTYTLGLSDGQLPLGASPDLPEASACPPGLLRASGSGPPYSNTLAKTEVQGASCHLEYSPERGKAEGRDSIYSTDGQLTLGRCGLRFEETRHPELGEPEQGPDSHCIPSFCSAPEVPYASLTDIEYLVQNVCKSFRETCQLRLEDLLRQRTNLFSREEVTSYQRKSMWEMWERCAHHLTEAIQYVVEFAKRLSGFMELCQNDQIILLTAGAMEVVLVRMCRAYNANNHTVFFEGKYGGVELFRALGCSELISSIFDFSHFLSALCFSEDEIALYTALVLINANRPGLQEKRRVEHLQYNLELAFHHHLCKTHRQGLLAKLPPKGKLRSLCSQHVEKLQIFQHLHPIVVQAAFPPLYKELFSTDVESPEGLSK
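ROR gamma transcriptional activity was tracked as Gal4-UAS luciferase output in stably transfected Drosophila Schneider cells, with compound added 1 hr before 700 uM copper sulfate induction and a 20 hr ambient-temperature incubation.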
LDHA inh – qHTS assay for inhibitors of human lactate dehydrogenase. L-lactate dehydrogenase A chain (Homo sapiens), P00338. purified LDHA, NADH/diaphorase-resazurin fluorescence; hits give low values. activity change, % (values are at about 110 or 230 µM). 480,000 compounds, 0.15% hits; in the data active = activity change below about -30%; inconclusive = mostly about -25% to -30%;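 also: plate controls were DMSO wells for no effect and wells without enzyme for full effect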
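Remaining NADH was detected by diaphorase (0.133 mg/mL) converting 37 µM resazurin to fluorescent resorufin, read at 0 and 20 minutes. The preceding 5-minute room-temperature reaction used 2 nM LDHA, 0.2 mM sodium pyruvate and 0.06 mM NADH at pH 7.4.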
Gal4-VP16 FLuc – VP16 counterscreen qHTS for inhibitors of ROR gamma transcriptional activity; Drosophila S2 Gal4-VP16 UAS-luciferase, luminescence, 20 h; Potency, µM (series often up to 53.6 µM), for the others: top-dose activity, negative = inhibition, hits mostly inhibitors; 310,000 compounds, 3.5% hits; AID 2546, 2010;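 also: Gal4-VP16 expression switched on by copper sulfate through the metallothionein promoter; potency is read from the fitted curve at half-maximal effect; nearly all actives have a fitted effect of over 50% in size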
DT40 TDP1 no CPT – qHTS for Inhibitors of human tyrosyl-DNA phosphodiesterase 1 (TDP1): qHTS in cells in absence of CPT; DT40 Tdp1-/- hTDP1 cells, no CPT, ATP luminescence, 48 h; Potency, µM (doses to about 46.2 µM), inactives show at the top dose activity change, negative = growth inhibition, hits mostly inhibitors; 420,000 compounds, 15% hits; also: potency is read from the fitted curve at half-maximal effect; nearly all actives have a fitted effect of over 55% in size
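DT40 Tdp1-/-;hTDP1 cells, no CPT (DMSO vehicle only), 400 cells/well; compounds pin-transferred; ≥48 hr, 37 °C; CellTiter-Glo 30 min RT dark, luminescence read.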
TDP1 cell CPT – qHTS for Inhibitors of human tyrosyl-DNA phosphodiesterase 1 (TDP1): qHTS in cells in presence of CPT | 420,000 compounds, 12% hits | Potency, µM (series often up to 46.2 µM), without a hit: top-dose activity change, negative = growth inhibition, most hits filed as inhibitors | chicken DT40 Tdp1-/-;hTDP1 cells + 20 nM CPT, ATP luminescence, 48 h; also: potency is read from the fitted curve at half-maximal effect; nearly all actives have a fitted effect of over 55% in size
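Chicken DT40 Tdp1-/- cells stably complemented with human TDP1 were seeded at 400 cells/well in medium containing 20 nM camptothecin, exposed to pin-transferred compounds, and grown at 37 °C for at least 48 hr. Viability was read as ATP luminescence.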
IL1B secr inh – qHTS for Inhibitors of Inflammasome Signaling: IL-1-beta AlphaLISA Primary Screen. THP-1 LPS/ATP IL-1B secretion, AlphaLISA, 16 h; hits give low values. activity change, % at 57.5 µM. 360,000 compounds, 4.7% hits; in the data active = activity change below about -50%; inconclusive = mostly about -30% to -49%
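Secreted IL-1B measured by AlphaLISA bead assay after 16 h compound exposure of THP-1 cells; compounds (final up to 57.5 uM) added 1 h before LPS (250 ng/mL) and ATP (1.25 mM) stimulation; lower signal means less secretion.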
* marks the source's active call; other numbers are inactive results; ? = inconclusive; / = not tested or not shown. Hits are enriched below; roughly 18% of the tested compounds scored in any of these assays. Unless noted, calls follow the shape of the dose curve; as a rule, active = well fitted curve in the direction sought with a large enough effect; inconclusive = small, poorly fitted or top-dose-only effect, or another doubt; inactive = no such curve, though single readings can be large; an effect the other way counts as inactive or inconclusive. Unless noted, % is scaled to controls: 0 for no effect and ±100 for the full control effect.

SMILES	RORg inh	LDHA inh	Gal4-VP16 FLuc	DT40 TDP1 no CPT	TDP1 cell CPT	IL1B secr inh
N#Cc1cc(C(=O)c2cc(Cl)ccc2O)cn(CC2CCCO2)c1=O (configuration not stated)	-3%	0	-8%	21µM*	?	-1
O=S(=O)(Cc1ccc(F)cc1Cl)C12CC3CC(CC(C3)C1)C2	/	-2	/	/	/	/
N#Cc1nc(COc2ccc3c(c2)OCO3)oc1NC1CC1	/	35	/	/	/	/
CCC(CC)(CC(=O)Nc1ccc2oc(C)nc2c1)C(=O)O	/	13	/	/	/	/
CCOc1ccc(NC(=O)C2CCCN(c3cnccn3)C2)cc1 (configuration not stated)	-2%	-9	3%	-19%	7%	-9
CC(C)(C)N(Cc1ccccc1)C(=O)COC(=O)c1cc2ccccc2oc1=O	/	-5	/	/	/	/
O=C(CSc1n[nH]c(-c2ccc(Br)cc2)n1)c1cc(F)ccc1F	/	2	/	/	/	/
O=C1OCCC1N1CCC(c2nc3ccccc3s2)CC1 (configuration not stated)	/	-6	/	/	/	/
O=C(COC(=O)c1cc(-c2cccs2)nc2ccccc12)NCc1ccco1	-21%	-4	?	?	?	-6
C[C@H]1CN([C@@H](C)CO)S(=O)(=O)c2ccc(-c3ccccc3)cc2O[C@H]1CN(C)C(=O)C1CCC1	/	-11	/	15µM*	?	19
COc1ccc(O)c(/C=N/NC(=O)CCC(=O)Nc2cccc(C)c2)c1	13µM*	-5	?	21µM*	21µM*	113
CCc1ccc(OCC(=O)OCC(=O)c2ccc3c(c2)NC(=O)CO3)cc1	-4%	0	-15%	-23%	-8%	6
Cc1cccc(N2CCN(C(c3ccccc3)c3nnc(-c4ccccc4F)o3)CC2)c1C (configuration not stated)	/	-2	/	23µM*	15µM*	/
O=C(c1ccc(S(=O)(=O)Cc2cc(F)ccc2F)c([N+](=O)[O-])c1)N1CCOCC1	/	2	/	7.3µM*	6.5µM*	-100*
O=C(NC1=NCCS1)c1ccccc1OCc1ccccc1Cl	10µM*	-8	?	?	-13%	0
Oc1ccccc1N=Cc1c(O)ccc2oc3c(c12)CCCC3	3.2µM*	6	10µM*	?	?	26
CCCNC(=O)C1CCN(c2nnc(-n3cccc3CNc3ccc(OCC)cc3)s2)CC1	/	-2	/	/	/	/
Cc1ccc(NC(=S)NCCC(c2ccccc2)c2ccccc2)cc1	/	10	/	/	/	/
O=C(O)c1ccc(N=Cc2c(O)ccc3oc4c(c23)CCCC4)cc1	-41%	5	-3%	?	16µM*	70
Cc1ccc(-c2csc(N3CCN(c4cc5c(cc4Cl)nc(C)n5CCN4CCCCC4)CC3)n2)cc1	11µM*	1	?	?	?	0
Cc1nnc(NC(=O)c2cc(-c3cccc(C)c3O)n[nH]2)s1	/	9	/	/	/	/
CCN(CC)C(=O)Cn1nc(-c2ccc(C)cc2)c2ccccc2c1=O	/	5	/	/	/	/
COc1cccc(NC(=O)COC(=O)c2c(C)nn(-c3ccccc3)c2C)c1	/	-2	/	-24%	?	-56*
O=C(Nc1ccc2c(c1)OCO2)C1Cc2c(-c3ccncc3)ccnc2O1 (configuration not stated)	/	-9	/	?	-16%	-15
O=C(N/N=C/c1c(Cl)cccc1Cl)c1ccc(-n2cnnn2)cc1	/	-5	/	-4%	-5%	0
SMILES	RORg inh	LDHA inh	Gal4-VP16 FLuc	DT40 TDP1 no CPT	TDP1 cell CPT	IL1B secr inh
CCN(CC(=O)NC)S(=O)(=O)N1CCCC(C)C1 (configuration not stated)	/	-2	/	/	/	/
COc1ccc(-n2cc(-c3ccc(Br)cc3)[nH]c2=S)cc1	1.8µM*	-8	-14%	-13%	1%	2
CN(C)c1cccc(C(=O)NNC(=S)NC2CC3CCC2C3)c1 (configuration not stated)	4µM*	-2	-14%	?	?	-26
CCOc1ccc(N(CC(=O)NC2CCCC2)S(=O)(=O)c2c(C)noc2C)cc1	39%	-2	5%	-27%	-29%	-2
COc1ccc(-c2c3c([nH]c(=S)c2C#N)CCC3)cc1	-100%	5	?	?	-21%	23
CCOc1ccc(NC(=S)Nc2ccccc2C2CC2)cc1	2.8µM*	-13	11µM*	4.1µM*	5.8µM*	-13
Cc1nc(N2CCN(C(=O)c3ccco3)CC2)c(C#N)c2c1CCCC2	-16%	-6	?	?	0%	-84*
COc1cccc(-c2nc(C(N)=O)c3[nH]c(=O)n(-c4cccc(Cl)c4)c3n2)c1OC	44%	6	9%	9%	0%	-9
CC1(Cc2ccc(F)cc2)C(=O)Nc2ccc(S(=O)(=O)NC3CCCCC3)cc21 (configuration not stated)	/	-2	/	?	?	0
CC1CC1C(=O)NCCSCc1cccs1 (configuration not stated)	/	4	/	/	/	/
C/C(=N\NC(=S)NC(C)C)c1ccc(-n2ccnc2)cc1	5.6µM*	-5	6.3µM*	4.1µM*	3.3µM*	-17
CC(C)CC1Nc2ccc(C(=O)NCCCN3CCOCC3)cc2NC1=O (configuration not stated)	2%	0	2%	16µM*	26µM*	1
Cc1cccc(C)c1NC(=O)C1=C(O)c2sccc2N(C)S1(=O)=O	3%	-2	6%	-14%	13%	17
